The values below come from PubChem BioAssay (NCI).

This is part of a sample that, as a whole, favours compounds with a hit. Of some 83,000 tested, about 20% had one in any assay.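 Plates (96-well) were seeded with cells, treated with compound at one concentration, and incubated for 48 hours before percent growth was determined.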 Unmarked numbers belong to inactive results. The source made the active and inactive calls. The calls were made as follows: active = growth percent below 10; inactive = the rest.

Among the test systems are RPMI-8226 leukemia; OVCAR-8 ovarian; OVCAR-5 ovarian; OVCAR-4 ovarian; SK-OV-3 ovarian; IGROV1 ovarian; HS 578T breast; NCI/ADR-RES ovarian; T-47D breast; BT-549 breast; MDA-MB-435 melanoma; SW-620 colon; MCF7 breast; HCT-116 colon; HCC-2998 colon; KM12 colon; SR leukemia; OVCAR-3 ovarian.
Common to all, as to assay: NCI-60 one-dose screen, 48 h (100 = growth as untreated, 0 = no growth, -100 = all killed)
Conditions in all cases: 10 µM unless noted

With `Cc1cc(-c2ccc(Cl)cc2)n(Cc2nnc(SCC(=O)Nc3ccc(S(N)(=O)=O)cc3)n2C2CCCCC2)n1`, the growth in the test with RPMI-8226 leukemia is 102%; with OVCAR-8 ovarian, 99.2%; in the test on OVCAR-5 ovarian it was 107%; in the test on OVCAR-4 ovarian, 109%; in the test with SK-OV-3 ovarian, 106%; in the test with IGROV1 ovarian, 104%. Also, the growth is 100% in the test with HS 578T breast; 106% with NCI/ADR-RES ovarian; 108% with T-47D breast; 124% in the test with BT-549 breast; 109% in the test with MDA-MB-435 melanoma; 107% in the test with SW-620 colon. Besides, the growth with MCF7 breast is 91%; in the test with HCT-116 colon, 107%; in the test on HCC-2998 colon, 110%; in the test on KM12 colon, 108%.

On to `COc1cccc(C(=O)Nc2cccc(C#Cc3cccc4[nH]nc(N)c34)c2)c1`, for which the growth in the test on OVCAR-8 ovarian was 50.4%; in the test on OVCAR-5 ovarian, 69.2%; in the test with OVCAR-4 ovarian, 67.8%; in the test on SK-OV-3 ovarian, 86.7%; in the test with IGROV1 ovarian, 59.9%; in the test on HS 578T breast, 66.4%. The growth was 45.5% in the test on NCI/ADR-RES ovarian; 38% with T-47D breast; 121% in the test on BT-549 breast; 1.93% (active) in the test on MDA-MB-435 melanoma; 34% with SW-620 colon; 30.7% in the test with MCF7 breast. Besides, the growth is 33.1% in the test on HCT-116 colon, 45.9% with HCC-2998 colon and 12.6% with KM12 colon.

As to `Cc1ccc(NC(=O)CNc2cc(C(N)=O)cc(F)c2C)c(Cl)c1`, the growth in the test on SR leukemia is 95.2%; with OVCAR-8 ovarian, 99.9%; with OVCAR-5 ovarian it was 87.9%; in the test on OVCAR-4 ovarian it was 75.2%; in the test with SK-OV-3 ovarian it was 104%; with HS 578T breast, 92.8%. The growth is 105% in the test with NCI/ADR-RES ovarian; 104% in the test with T-47D breast; 102% in the test on BT-549 breast; 97.4% in the test on MDA-MB-435 melanoma; 96.8% in the test with SW-620 colon; 87.2% in the test on MCF7 breast. Moreover, the growth with HCT-116 colon was 96.3%; in the test with HCC-2998 colon, 122%; with KM12 colon it was 99.1%.

As for `CNC(=O)c1cc(Oc2ccc3nc(NC(=O)c4cc(N5CCOCC5)cc(C(F)(F)F)c4)sc3c2)ccn1`, the growth in the test on SR leukemia is 27.1%; in the test with OVCAR-8 ovarian, 65.5%; in the test with OVCAR-5 ovarian it was 97.1%; with OVCAR-4 ovarian it was 64.8%; in the test with SK-OV-3 ovarian, 97.9%; in the test on IGROV1 ovarian, 99.6%. Also, the growth is 79.2% with HS 578T breast; 80.2% with NCI/ADR-RES ovarian; 74.2% in the test with T-47D breast; 88.1% in the test with BT-549 breast; 67.8% with MDA-MB-435 melanoma; 107% with SW-620 colon. In addition, the growth in the test with MCF7 breast is 75.5%; in the test on HCT-116 colon, 63.1%; in the test with HCC-2998 colon it was 114%; with KM12 colon, 71.3%.

As to `O=S(=O)(NCCCNc1nccc(-c2[nH]c(-c3ccccc3)nc2-c2ccc(Cl)c(O)c2)n1)c1cccc(F)c1`, the growth was 39.4% in the test on SR leukemia; 50.1% in the test on OVCAR-8 ovarian; 85.4% in the test on OVCAR-5 ovarian; 71.8% with OVCAR-4 ovarian; 105% with SK-OV-3 ovarian; 57.9% in the test with IGROV1 ovarian. The growth in the test on OVCAR-3 ovarian was 60.3%; in the test on HS 578T breast it was 96.2%; in the test with NCI/ADR-RES ovarian it was 73.2%; with T-47D breast it was 49.9%; in the test on BT-549 breast, 59.7%; in the test with MDA-MB-435 melanoma, 21.5%. For the same compound, the growth was 92.5% in the test with SW-620 colon, 55.3% with MCF7 breast, 35.4% in the test with HCT-116 colon and 60.5% in the test with KM12 colon.

With `Clc1nc2ccccc2nc1-c1nnc(C2CCCCC2)o1`, the growth in the test with RPMI-8226 leukemia is 95.4%; in the test with OVCAR-8 ovarian, 101%; with OVCAR-5 ovarian, 107%; with OVCAR-4 ovarian it was 98%; with SK-OV-3 ovarian, 102%; in the test on IGROV1 ovarian it was 101%. Also, the growth in the test on HS 578T breast was 92.8%; with NCI/ADR-RES ovarian it was 107%; with T-47D breast it was 86%; in the test with BT-549 breast, 138%; with MDA-MB-435 melanoma, 99.1%; with SW-620 colon, 97.2%. The growth was 37.4% in the test on MCF7 breast, 101% with HCT-116 colon, 104% in the test on HCC-2998 colon and 94.1% in the test with KM12 colon.

As for `Cc1nn(-c2ccccc2)c2ncnc(N/N=C/c3ccccc3O)c12`, the growth in the test on SR leukemia was 11.5%; with OVCAR-8 ovarian, 12.2%; in the test on OVCAR-5 ovarian, 35.9%; in the test with OVCAR-4 ovarian it was 28.6%; in the test with SK-OV-3 ovarian, 10.4%; in the test on IGROV1 ovarian, 3.8% (active). The growth in the test on OVCAR-3 ovarian was 29.4%; in the test with HS 578T breast, 35.6%; in the test on NCI/ADR-RES ovarian, 3.15% (active); in the test with T-47D breast, 15.6%; in the test on MDA-MB-435 melanoma, 16.3%; with SW-620 colon it was 26.2%. Moreover, the growth in the test with MCF7 breast was 9.62% (active); in the test with HCT-116 colon, 20.9%; in the test on HCC-2998 colon, 52%; with KM12 colon it was 16.7%.

For the compound `c1ccc(C(c2nc3ncncc3[nH]2)N2CSc3nc4ncncc4n3C2)cc1` (configuration not stated), the growth in the test with SR leukemia was 84.9%; in the test with OVCAR-5 ovarian, 62.4%; in the test with OVCAR-4 ovarian it was 27.1%; in the test with SK-OV-3 ovarian, 23.1%; with IGROV1 ovarian, 77.6%; with OVCAR-3 ovarian, 38.6%. In addition, the growth is 77.2% in the test with HS 578T breast; 44.4% with NCI/ADR-RES ovarian; 34.4% in the test with T-47D breast; 73.1% with BT-549 breast; 29.2% with MDA-MB-435 melanoma; 79% in the test on SW-620 colon. In addition, the growth is 14.2% in the test on MCF7 breast, 41.5% in the test on HCT-116 colon, 55.6% in the test with HCC-2998 colon and 51.7% in the test on KM12 colon.

Regarding `c1cn2c(ccc3nc(-c4cn[nH]c4)c4c(c32)CCCC4)n1`, the growth with RPMI-8226 leukemia was 80.7%; in the test on OVCAR-8 ovarian, 57.1%; in the test with OVCAR-5 ovarian it was 99.4%; in the test with OVCAR-4 ovarian it was 77.9%; in the test on SK-OV-3 ovarian, -10.1% (active); with IGROV1 ovarian, 45.3%. Moreover, the growth in the test with HS 578T breast is 31.5%; in the test with NCI/ADR-RES ovarian it was 77.3%; in the test with T-47D breast it was 45.4%; with BT-549 breast, 53.1%; in the test on MDA-MB-435 melanoma, 34.9%; in the test on SW-620 colon it was 61.2%. The growth with MCF7 breast was 60.9%; in the test with HCT-116 colon, 48.7%; with HCC-2998 colon, 87.2%; in the test on KM12 colon, 74.9%.

For `CCN1CCN(C(=O)[C@]23CCC(C)(C)C[C@H]2C2=CC[C@@H]4[C@@]5(C)Cc6c([nH]c7ccccc67)C(C)(C)[C@@H]5CC[C@@]4(C)[C@]2(C)CC3)CC1`, the growth with RPMI-8226 leukemia was 84.9%; in the test on OVCAR-8 ovarian, 91.8%; in the test on OVCAR-5 ovarian it was 80.1%; with OVCAR-4 ovarian it was 99.7%; with SK-OV-3 ovarian, 106%; in the test with IGROV1 ovarian it was 88.7%. For the same compound, the growth with OVCAR-3 ovarian was 106%; with HS 578T breast it was 87.1%; in the test with NCI/ADR-RES ovarian, 87%; in the test with T-47D breast it was 72.6%; in the test on BT-549 breast it was 101%; with MDA-MB-435 melanoma, 91.4%. In addition, the growth was 98.1% with SW-620 colon; 78.1% in the test on MCF7 breast; 77.7% with HCT-116 colon; 106% with HCC-2998 colon; 86.2% in the test with KM12 colon.

Regarding `Cc1ccc(CSc2nc(-c3ccc(Cl)cc3)c(C#N)c(N3CCOCC3)n2)cc1`, the growth in the test on SR leukemia is 85.6%; in the test on OVCAR-8 ovarian it was 97.2%; in the test with OVCAR-5 ovarian it was 100%; in the test with OVCAR-4 ovarian, 89.8%; with SK-OV-3 ovarian, 98.2%; in the test on IGROV1 ovarian, 106%. For the same compound, the growth in the test on HS 578T breast was 107%; in the test on NCI/ADR-RES ovarian, 94.8%; in the test with MDA-MB-435 melanoma, 94.8%; in the test with SW-620 colon it was 96%; in the test on MCF7 breast it was 88.6%; in the test with HCT-116 colon it was 90%. Moreover, the growth with KM12 colon is 96.5%.
